{
  "source": "paper PMC4336329",
  "about": "(PLoS ONE, 2015)",
  "note": "Among all 310,000 compounds or so, about 2,200 (0.71%) showed an effect of 50% or more. The effect is printed as a negative number. The sample holds strong results, similar compounds and a random draw of the others, so the mix is not that of the screen.",
  "data": [
    {"target": "human ether-à-go-go-related gene (hERG) potassium channel (human, UniProt Q12809)", "sequence (Q12809 whole entry, looked up)": "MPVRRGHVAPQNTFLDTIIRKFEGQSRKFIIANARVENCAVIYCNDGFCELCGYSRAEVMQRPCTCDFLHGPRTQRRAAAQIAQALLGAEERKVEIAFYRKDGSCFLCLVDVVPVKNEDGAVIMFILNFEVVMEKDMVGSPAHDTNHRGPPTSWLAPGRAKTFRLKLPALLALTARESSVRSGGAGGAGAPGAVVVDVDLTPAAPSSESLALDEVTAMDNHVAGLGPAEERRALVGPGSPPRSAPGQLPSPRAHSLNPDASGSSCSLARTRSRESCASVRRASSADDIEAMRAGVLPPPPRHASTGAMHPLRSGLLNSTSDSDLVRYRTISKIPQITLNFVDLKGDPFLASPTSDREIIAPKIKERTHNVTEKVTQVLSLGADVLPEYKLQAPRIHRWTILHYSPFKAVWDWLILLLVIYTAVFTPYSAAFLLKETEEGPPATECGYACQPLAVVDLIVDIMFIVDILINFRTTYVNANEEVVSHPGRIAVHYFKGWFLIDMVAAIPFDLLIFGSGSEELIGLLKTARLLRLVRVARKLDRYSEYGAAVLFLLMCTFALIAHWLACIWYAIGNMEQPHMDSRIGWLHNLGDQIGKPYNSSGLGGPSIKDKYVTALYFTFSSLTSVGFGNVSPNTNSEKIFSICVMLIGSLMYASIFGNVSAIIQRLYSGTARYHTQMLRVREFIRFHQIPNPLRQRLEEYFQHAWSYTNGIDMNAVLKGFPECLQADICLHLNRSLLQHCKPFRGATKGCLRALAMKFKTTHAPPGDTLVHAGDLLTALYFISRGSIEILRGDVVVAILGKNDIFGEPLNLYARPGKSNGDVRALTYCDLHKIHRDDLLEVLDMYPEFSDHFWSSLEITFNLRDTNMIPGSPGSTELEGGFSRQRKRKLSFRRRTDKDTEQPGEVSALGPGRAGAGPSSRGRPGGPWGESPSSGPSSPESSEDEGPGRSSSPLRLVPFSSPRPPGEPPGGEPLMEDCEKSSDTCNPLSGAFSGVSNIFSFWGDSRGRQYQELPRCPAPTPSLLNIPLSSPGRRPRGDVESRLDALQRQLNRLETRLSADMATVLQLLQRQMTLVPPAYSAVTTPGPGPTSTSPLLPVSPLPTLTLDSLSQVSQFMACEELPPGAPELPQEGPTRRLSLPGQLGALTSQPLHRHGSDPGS", "assay": "primary screen, population patch clamp on CHO cells stably expressing hERG; higher = less effect of the substance", "units": {"hERG current change (%, negative = inhibition) at 1uM": "%"}, "values": [
      {"smiles": "Cc1ccccc1NC(=O)/C(=C\\c1cccs1)NC(=O)c1ccco1", "hERG current change (%, negative = inhibition) at 1uM": -3.3},
      {"smiles": "O=C(CNC(=O)c1ccc(Br)cc1)NCC(=O)OCC(=O)c1ccccc1", "hERG current change (%, negative = inhibition) at 1uM": 9.69},
      {"smiles": "CCOC(=O)c1sc(=S)n(-c2cc(OC)ccc2OC)c1N", "hERG current change (%, negative = inhibition) at 1uM": 6.58},
      {"smiles": "O=C(c1ccc2c(c1)OCCO2)C1CCN(C(=O)c2ccc(F)c(F)c2)CC1", "hERG current change (%, negative = inhibition) at 1uM": 2.71},
      {"smiles": "CCOC(=O)CN(C(=O)c1snc(C(N)=O)c1N)C(C(=O)NCCC(C)C)c1ccc(F)cc1", "note": "(stereo not drawn)", "hERG current change (%, negative = inhibition) at 1uM": 7.34},
      {"smiles": "CCC(=O)N1c2ccc(S(=O)(=O)N3CCN(C)CC3)cc2CC1C", "note": "(stereo not drawn)", "hERG current change (%, negative = inhibition) at 1uM": 4.4},
      {"smiles": "COc1cccc(C2=NOC(C(=O)Nc3ccc4c(c3)OCO4)C2)c1", "note": "(stereo not drawn)", "hERG current change (%, negative = inhibition) at 1uM": 12.7},
      {"smiles": "Nc1nc(/C=C/c2cccnc2)nc(-c2ccccc2O)n1", "hERG current change (%, negative = inhibition) at 1uM": 10.4},
      {"smiles": "O=C(CN1CCC(C(=O)c2ccc(F)cc2)CC1)NCc1ccccc1F", "hERG current change (%, negative = inhibition) at 1uM": 2.84},
      {"smiles": "O=C(Nc1ccccc1N1CCN(C(=O)c2ccccc2)CC1)c1cccc(Cl)c1", "hERG current change (%, negative = inhibition) at 1uM": -12.6},
      {"smiles": "Cc1cc(N2CCN(C(=O)c3ccco3)CC2)nc(-c2ccccc2)n1", "hERG current change (%, negative = inhibition) at 1uM": -22.6},
      {"smiles": "CCc1c(C)nc2ncnn2c1NCc1cccs1", "hERG current change (%, negative = inhibition) at 1uM": 6.69},
      {"smiles": "COc1ccc(F)cc1C(=O)C1CCCN(Cc2cccn2-c2ccccn2)C1", "note": "(stereo not drawn)", "hERG current change (%, negative = inhibition) at 1uM": -89.9},
      {"smiles": "O=C1CC2(CCN(C(=O)c3cccc(Br)c3)CC2)Oc2ccccc21", "hERG current change (%, negative = inhibition) at 1uM": -56},
      {"smiles": "CCCn1c2ccccc2c2cnn(CC(=O)NCCN(CC)CC)c(=O)c21", "hERG current change (%, negative = inhibition) at 1uM": -67},
      {"smiles": "O=C(C1CCC(=O)N1Cc1cccnc1)N1CCN(c2ccc(F)cc2)CC1", "note": "(stereo not drawn)", "hERG current change (%, negative = inhibition) at 1uM": 10.5},
      {"smiles": "CC1(C)Cc2c(cnn2-c2cccc(F)c2)C(NC(=O)c2ccc(=O)[nH]n2)C1", "note": "(stereo not drawn)", "hERG current change (%, negative = inhibition) at 1uM": -61.7},
      {"smiles": "Cc1cccc(Cn2c(N3CCN(CCO)CC3)nc3c2c(=O)[nH]c(=O)n3C)c1", "hERG current change (%, negative = inhibition) at 1uM": 7.07},
      {"smiles": "CCCn1c2ccccc2c2cnn(CC(=O)NC3CCCCC3)c(=O)c21", "hERG current change (%, negative = inhibition) at 1uM": 10.5},
      {"smiles": "O=C(CSc1ncccn1)N1CCN(C(c2ccccc2)c2ccccc2)CC1", "hERG current change (%, negative = inhibition) at 1uM": 4.43},
      {"smiles": "COc1ccccc1-c1nnc2sc(-c3cc4ccccc4o3)nn12", "hERG current change (%, negative = inhibition) at 1uM": -0.794},
      {"smiles": "Cc1ccc(C(=O)N/C(=C\\c2ccc(-c3cccc([N+](=O)[O-])c3)o2)C(=O)NCCCN2CCOCC2)cc1", "hERG current change (%, negative = inhibition) at 1uM": -74.7},
      {"smiles": "NNC(=O)c1nc(-c2ccccc2)n2c1CCCCC2", "hERG current change (%, negative = inhibition) at 1uM": 0.842},
      {"smiles": "Cc1oc(-c2ccoc2)nc1CN(CC1CCC(=O)N1)C(C)C", "note": "(stereo not drawn)", "hERG current change (%, negative = inhibition) at 1uM": 11.6},
      {"smiles": "Cc1ccc(S(=O)(=O)c2cc3c(=O)n4ccccc4nc3n(C3CCCCC3)c2=N)cc1", "hERG current change (%, negative = inhibition) at 1uM": -0.427},
      {"smiles": "O=C(NCc1ccco1)c1cc2n(n1)C(C(F)(F)F)CC(c1ccc(F)cc1)N2", "note": "(stereo not drawn)", "hERG current change (%, negative = inhibition) at 1uM": -4.18},
      {"smiles": "CCOCC(=O)Nc1c(C(=O)N2CCN(c3ncccn3)CC2)oc2ccccc12", "hERG current change (%, negative = inhibition) at 1uM": 5.42},
      {"smiles": "O=C(CSc1nc2c(sc3ccccc32)c(=O)n1CCCN1CCCC1)NCC1CCCO1", "note": "(stereo not drawn)", "hERG current change (%, negative = inhibition) at 1uM": -19.8},
      {"smiles": "c1ccc(CN2CCC(Nc3nc(-c4cccnc4)nc4ccccc34)CC2)cc1", "hERG current change (%, negative = inhibition) at 1uM": -74.6},
      {"smiles": "COc1ccc2[nH]c(C)c(CCN(Cc3cccs3)C(=S)Nc3ccccc3)c2c1", "hERG current change (%, negative = inhibition) at 1uM": 6.37},
      {"smiles": "Cc1ccc(N2CC(O)Cn3c2nc2c3c(=O)n(C)c(=O)n2C)cc1", "note": "(stereo not drawn)", "hERG current change (%, negative = inhibition) at 1uM": 13.5},
      {"smiles": "Cc1ccc2c(CN3CCC(C)CC3)cc(=O)oc2c1", "hERG current change (%, negative = inhibition) at 1uM": -1.03},
      {"smiles": "CC(C)c1ccc(/C=C(\\NC(=O)c2ccccc2)C(=O)NCCCN2CCOCC2)cc1", "hERG current change (%, negative = inhibition) at 1uM": -35.8},
      {"smiles": "COc1ccccc1N1CCN(C(=O)Nc2ccc([N+](=O)[O-])cc2)CC1", "hERG current change (%, negative = inhibition) at 1uM": -10.6},
      {"smiles": "CCOc1ccccc1CN1CCC(n2nccc2NC(=O)CCCc2ccccc2)CC1", "hERG current change (%, negative = inhibition) at 1uM": -29.2},
      {"smiles": "CC(C)n1cnc2c(N(C)c3ccccc3)nc(N(CCN(C)C)Cc3ccccc3)nc21", "hERG current change (%, negative = inhibition) at 1uM": -58.5},
      {"smiles": "Cc1ccc(NC(=O)/C(C#N)=C/c2ccsc2)c(C)c1", "hERG current change (%, negative = inhibition) at 1uM": 15.6},
      {"smiles": "CC(C)Oc1ccc(Cc2n[nH]c(=S)n2Cc2ccccc2)cc1Cl", "hERG current change (%, negative = inhibition) at 1uM": 5.04},
      {"smiles": "CCCCCCCNC(=O)C1(CC2CC(c3ccc(Cl)cc3)=NO2)CCN(C(=O)CCCCCBr)CC1", "note": "(stereo not drawn)", "hERG current change (%, negative = inhibition) at 1uM": -52.1},
      {"smiles": "CC1(C)C([N+](=O)[O-])C(c2ccc(O)cc2)NC(c2ccc(O)cc2)C1[N+](=O)[O-]", "note": "(stereo not drawn)", "hERG current change (%, negative = inhibition) at 1uM": 10.3},
      {"smiles": "O=C(Nc1ccnn1C1CCN(Cc2ccccc2)CC1)c1ccccc1Cl", "hERG current change (%, negative = inhibition) at 1uM": -53.1},
      {"smiles": "COCc1cc(=O)[nH]c(Nc2nc(C)c3ccccc3n2)n1", "hERG current change (%, negative = inhibition) at 1uM": 6.35},
      {"smiles": "CCOC(=O)C1CCCN(C(=O)c2cc(-c3ccc(C)cc3)on2)C1", "note": "(stereo not drawn)", "hERG current change (%, negative = inhibition) at 1uM": -59.7},
      {"smiles": "CN1CCc2c(sc3c2c(NCc2ccco2)nc2nnnn23)C1", "hERG current change (%, negative = inhibition) at 1uM": -72.8},
      {"smiles": "Cc1ccc2cc(C#N)c(N3CCN(C(=O)c4cccs4)CC3)nc2c1", "hERG current change (%, negative = inhibition) at 1uM": -1},
      {"smiles": "CCN(CC)CCOC(=O)CCc1cccc2ccccc12.O=C(O)C(=O)O", "hERG current change (%, negative = inhibition) at 1uM": -3.77},
      {"smiles": "Oc1c(Cl)cc(Cl)cc1C=Nc1ccc(N2CCOCC2)cc1", "hERG current change (%, negative = inhibition) at 1uM": 9.19},
      {"smiles": "N=c1c(C(=O)NC2CCCCC2)cc2c(=O)n3ccccc3nc2n1CC1CCCO1", "note": "(stereo not drawn)", "hERG current change (%, negative = inhibition) at 1uM": -79.2},
      {"smiles": "c1ccc(-c2nc(N3CCOCC3)c3ccccc3n2)nc1", "hERG current change (%, negative = inhibition) at 1uM": 5.13},
      {"smiles": "COCCn1c(SCC(=O)N2CC(=O)Nc3ccccc32)nc2ccccc2c1=O", "hERG current change (%, negative = inhibition) at 1uM": -3.74},
      {"smiles": "COCCCN1CCN(c2nnc3n2-c2sc(Br)cc2C(c2ccccc2Cl)=NC3)CC1.CS(=O)(=O)O", "hERG current change (%, negative = inhibition) at 1uM": -11.9},
      {"smiles": "Cc1ccc(S(=O)(=O)Cn2nnnc2C(CC(C)C)N2CCN(C(=O)c3ccco3)CC2)cc1.Cl", "note": "(stereo not drawn)", "hERG current change (%, negative = inhibition) at 1uM": 7.63},
      {"smiles": "Cc1[nH]nc2c1C(C(C)c1ccccc1)C(C#N)=C(N)O2", "note": "(stereo not drawn)", "hERG current change (%, negative = inhibition) at 1uM": 7.79},
      {"smiles": "O=[N+]([O-])c1ccc(-c2nc(Nc3ccc(O)cc3)c3ccccc3n2)cc1", "hERG current change (%, negative = inhibition) at 1uM": 13},
      {"smiles": "COc1ccc(-n2nc3c(N4CCC(C(=O)NCCc5ccco5)CC4)nnc(C)c3c2C)cc1", "hERG current change (%, negative = inhibition) at 1uM": 19.1},
      {"smiles": "CC(C)C(NC(=O)c1c(F)cccc1F)C(=O)NCC(c1ccccc1)N(C)C", "note": "(stereo not drawn)", "hERG current change (%, negative = inhibition) at 1uM": 7.89},
      {"smiles": "COc1ccccc1C(=O)Nn1c(C2CCC2)nc2ccccc2c1=O", "hERG current change (%, negative = inhibition) at 1uM": 4.52}
    ]}
  ]
}
